Measurements from PubChem BioAssay (NCI).
The panel holds about 83,000 compounds, 20% with a hit somewhere; the sample as a whole holds those more often.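 Treatment: one concentration, 48 hours, 96-well format. Scoring: percent growth, with anything below 10 considered active.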 Calls of active or inactive are those of the source.

Columns and labels:
Experiment in all cases: NCI-60 one-dose screen, 48 h (100 = growth as untreated, 0 = no growth, -100 = all killed)
Details in all cases: 10 µM unless noted
NCI-H23 lung = system: NCI-H23 lung
NCI-H226 lung = system: NCI-H226 lung
NCI-H322M lung = system: NCI-H322M lung
HOP-62 NSCLC = system: HOP-62 NSCLC
NCI-H460 lung = system: NCI-H460 lung
HOP-92 NSCLC = system: HOP-92 NSCLC
NCI-H522 lung = system: NCI-H522 lung
A549/ATCC NSCLC = system: A549/ATCC NSCLC
786-0 renal = system: 786-0 renal
COLO 205 colon = system: COLO 205 colon

Measured: growth

N#Cc1cccc(NC(=O)c2cc(-c3ccc(F)cc3F)ccc2O)c1
inactive: HOP-62 NSCLC 23% | A549/ATCC NSCLC 27.3% | 786-0 renal 31.1% | COLO 205 colon 107%
active: NCI-H23 lung 1.56% | NCI-H226 lung 3.58% | NCI-H322M lung 1.78% | NCI-H460 lung 6.49% | HOP-92 NSCLC -24.2% | NCI-H522 lung -3.38%

[O-][n+]1c2ccccc2[n+]([O-])c2c3ccccc3[nH]c21
inactive: NCI-H23 lung 71.5% | NCI-H322M lung 66.9% | HOP-62 NSCLC 26.2% | HOP-92 NSCLC 66.5% | NCI-H522 lung 57.5% | A549/ATCC NSCLC 30.6% | 786-0 renal 71% | COLO 205 colon 69.8%
active: NCI-H226 lung -0.987% | NCI-H460 lung 5.29%

CCOC(=O)c1c(C)nc2c(c1N)CC(=O)N2Cc1ccc(F)cc1
inactive: NCI-H23 lung 99.8% | NCI-H226 lung 90.8% | NCI-H322M lung 107% | HOP-62 NSCLC 82.1% | NCI-H460 lung 99.7% | HOP-92 NSCLC 71.5% | NCI-H522 lung 63.7% | A549/ATCC NSCLC 90.8% | 786-0 renal 98.3% | COLO 205 colon 103%

CCCCn1c(-c2ccc(C(=O)O/N=C(\N)c3ccc(OC)cc3)cc2)nc(-c2ccccc2)c1-c1ccccc1
inactive: NCI-H226 lung 69.5% | NCI-H322M lung 62.3% | HOP-62 NSCLC 11.7%
active: NCI-H23 lung -41.9% | NCI-H460 lung -32.3% | HOP-92 NSCLC -68.7% | NCI-H522 lung -63.2% | A549/ATCC NSCLC -31.7% | 786-0 renal -63.9% | COLO 205 colon 0.164%

CCCCCCN(CCCCCC)c1ccc(/C=C2/SC(=O)NC2=O)c(C)c1
inactive: NCI-H23 lung 76.5% | NCI-H226 lung 104% | NCI-H322M lung 87% | HOP-62 NSCLC 110% | NCI-H460 lung 81.3% | HOP-92 NSCLC 13.9% | NCI-H522 lung 77.4% | A549/ATCC NSCLC 73.2% | 786-0 renal 77.6% | COLO 205 colon 109%

CC1CN(C2CCCCC2)C(=S)N(c2ccccc2)C1=O (stereo not given)
inactive: NCI-H23 lung 100% | NCI-H226 lung 115% | NCI-H322M lung 107% | HOP-62 NSCLC 93.7% | NCI-H460 lung 107% | HOP-92 NSCLC 92.8% | NCI-H522 lung 116% | A549/ATCC NSCLC 102% | 786-0 renal 92.2% | COLO 205 colon 127%

CCN(CC)CCNC(=O)c1cn2ncnc(Oc3ccc(NC(=O)Nc4ccc(Cl)c(C(F)(F)F)c4)cc3)c2c1C
active: NCI-H23 lung -83.6% | NCI-H226 lung 6% | NCI-H322M lung 4.06% | HOP-62 NSCLC -78.5% | NCI-H460 lung -74.4% | HOP-92 NSCLC -39.1% | NCI-H522 lung -63% | A549/ATCC NSCLC -85.2% | 786-0 renal -89.9% | COLO 205 colon -73.4%

COc1ccc(-c2cc(-c3ccc(Cl)cc3)c(C#N)c(=O)n2CCCCCC(=O)Nc2ccccc2N)cc1
inactive: NCI-H23 lung 63.1% | NCI-H226 lung 72.9% | NCI-H322M lung 61.4% | HOP-62 NSCLC 41.8% | NCI-H460 lung 26.7% | HOP-92 NSCLC 13% | NCI-H522 lung 33.7% | A549/ATCC NSCLC 35.7% | 786-0 renal 41.5% | COLO 205 colon 10.1%

COc1ccc(-c2nc3sc(-c4ccccc4)cn3n2)cc1
inactive: NCI-H23 lung 72% | NCI-H226 lung 76.3% | NCI-H322M lung 85.8% | HOP-62 NSCLC 50.5% | NCI-H460 lung 34.9% | HOP-92 NSCLC 67.6% | NCI-H522 lung 29.6% | A549/ATCC NSCLC 50.8% | 786-0 renal 88% | COLO 205 colon 36.7%

CCOC(=O)c1cn2ncnc(Oc3ccc(NC(=O)NCCN(CC)CC)c(Cl)c3)c2c1C
inactive: NCI-H23 lung 76.6% | NCI-H226 lung 91.5% | NCI-H322M lung 98.7% | HOP-62 NSCLC 84.2% | NCI-H460 lung 104% | HOP-92 NSCLC 41.5% | NCI-H522 lung 72.9% | A549/ATCC NSCLC 91.5% | 786-0 renal 72% | COLO 205 colon 57.2%

Cc1cc(N2CCCC2)nc(N(CCCNc2ccnc3cc(Cl)ccc23)Cc2ccccn2)n1
inactive: NCI-H23 lung 59% | NCI-H226 lung 79.8% | NCI-H322M lung 57.1% | HOP-62 NSCLC 55.6% | NCI-H460 lung 35.6% | HOP-92 NSCLC 17.4% | NCI-H522 lung 47.3% | A549/ATCC NSCLC 62% | 786-0 renal 53.3% | COLO 205 colon 39.1%

N#C/C(=C\c1cccc2cnccc12)n1nnc2cccc(F)c21
active: HOP-92 NSCLC -25%
inactive: NCI-H23 lung 27.7% | NCI-H226 lung 62.6% | NCI-H322M lung 89.9% | HOP-62 NSCLC 53.2% | NCI-H460 lung 35.5% | NCI-H522 lung 18.3% | A549/ATCC NSCLC 86.6% | 786-0 renal 56.4% | COLO 205 colon 34.3%

O=C(Nc1ccc(-c2nc(-c3cccc(OCCN4CCOCC4)c3)c(-c3ccnc(Br)c3)[nH]2)cc1)c1ccccc1
inactive: NCI-H23 lung 13.3% | NCI-H226 lung 52.8% | NCI-H322M lung 47.4% | HOP-92 NSCLC 23.2% | NCI-H522 lung 40.7% | A549/ATCC NSCLC 21.9%
active: HOP-62 NSCLC -1.45% | NCI-H460 lung 7.26% | 786-0 renal -39.4% | COLO 205 colon -25.2%
